Source: PubChem BioAssay (Tox21)
Inconclusive results are not listed. The source made the active and inactive calls. Unless noted, the call rests on the fitted dose curve; in most records, active means well fitted curve in the direction sought with a large enough effect in the repeat runs; inconclusive means weak or mixed curves; inactive means no such curve, though single readings can be large; an effect the other way counts as inactive or inconclusive.

Experiments:
[1] = qHTS assay to identify small molecule agonists of the vitamin D receptor (VDR) signaling pathway - cell viability counter screen (AID 743224); further: on the % scale 0 is the no-effect control and ±100 the full control effect; nearly all actives have a fitted effect of over 50% in size
Outline: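 VDR-bla cells, 4 h after plating, exposed to compounds for 16 h at 37C; viability then read in the same wells as CellTiter-Glo luminescence after 30 min at room temperature, following the bla FRET read.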

[2] = qHTS assay to identify small molecule agonists of the NFkB signaling pathway (AID 1159509; active means well fitted curve in the direction sought with a large enough effect in the signal ratio in the repeat runs, not every such curve was filed as active; the % refers to the signal ratio; further: on the % scale 0 is the no-effect control and ±100 the full control effect)
Outline: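 ME-180 NFkB-bla, 2,000 cells/well, overnight plating; cpd pinned in DMSO, 5 h 37 C; B/G FRET substrate 1.5 h RT; ex 405, em 460/530 nm.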

[3] = qHTS assay to identify small molecule agonists of the NFkB signaling pathway - cell viability counter screen (AID 1159515; calls by dose curve; further: on the % scale 0 is the no-effect control and ±100 the full control effect; nearly all actives have a fitted effect of over 55% in size)
Outline: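 NFkB-bla ME-180 cells, 2,000/well, plated overnight at 37 C; compound added for 5 hr at 37 C. Viability read in the same wells as the bla reporter, by CellTiter-Glo luminescence after 30 min at room temperature.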

[4] = qHTS assay to identify small molecule agonists of the endoplasmic reticulum stress response signaling pathway (AID 1159516; active means well fitted activation curve with a large enough effect in the signal ratio in the repeat runs, not every such curve was filed as active; the % refers to the signal ratio; further: on the % scale 0 is the no-effect control and ±100 the full control effect)
Outline: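 CellSensor ESRE-bla HeLa cells, 1,500 per well, plated overnight, then exposed to compounds for 5 hr at 37 C. Beta-lactamase reporter read with LiveBLAzer B/G FRET substrate after 2 hr at room temperature, 405 nm excitation, 460 and 530 nm emission.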

[5] = qHTS assay to identify small molecule agonists of the endoplasmic reticulum stress response signaling pathway - cell viability counter screen (AID 1159517; calls by dose curve;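 further: HeLa cells carrying an ER stress response element beta-lactamase reporter; on the % scale 0 is the no-effect control and ±100 the full control effect; nearly all actives have a fitted effect of over 50% in size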)
Outline: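 HeLa cells carrying an ESRE-driven beta-lactamase reporter receive compound for 5 hr at 37 C. Cell viability is then gauged with CellTiter-Glo by luminescence, 30 min at room temperature.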

[6] = qHTS assay to identify small molecule antagonists of the retinoid-related orphan receptor gamma (ROR-gamma) signaling pathway - cell viability counter screen (AID 1159520); further: on the % scale 0 is the no-effect control and ±100 the full control effect; nearly all actives have a fitted effect of over 50% in size
Outline: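 Cytotoxicity was read from cellular ATP (CellTiter-Glo luminescence) after 16 hr at 37 C with 1 uM doxycycline induction. The inducer was added 2 hr after compound transfer to Tet-on ROR gamma CHO cells.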

[7] = biological target: Nuclear receptor ROR-gamma (Homo sapiens) (UniProt P51449); test: qHTS assay to identify small molecule antagonists of the retinoid-related orphan receptor gamma (ROR-gamma) signaling pathway (AID 1159521;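 further: CHO cells with doxycycline inducible ROR-gamma driving an RORE luciferase reporter; top concentration of the series differs between compounds; on the % scale 0 is the no-effect control and ±100 the full control effect; nearly all actives have a fitted effect of over 50% in size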)
Outline: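 Cells were plated, rested 4 h at 37 C, exposed to compounds for 2 h, then given 1 uM final doxycycline hyclate to induce RORγ expression. After 16 h, ONE-Glo luminescence from the ROR response element reporter was measured.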

[8] = qHTS assay to identify small molecule agonists of the AP-1 signaling pathway - cell viability counter screen (AID 1159525; calls by dose curve; further: nearly all actives have a fitted effect of over 55% in size)
Outline: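 Luminescent ATP readout (Cell Titer Glo, 30 min RT), normalised to DMSO and tetra n-octyl ammonium bromide controls. Cells were ME-180 AP-1-bla in 0.5% dialyzed FBS Opti-MEM, with a 5 h, 37 °C compound exposure.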

[9] = qHTS assay to identify small molecule agonists of the AP-1 signaling pathway (AID 1159526; calls by dose curve; further: on the % scale 0 is the no-effect control and ±100 the full control effect)
[10] = biological target: Retinoic acid receptor RXR-alpha (Homo sapiens) (UniProt P19793); test: qHTS assay to identify small molecule agonists of the RXR signaling pathway (AID 1159527; calls by dose curve; further: on the % scale 0 is the no-effect control and ±100 the full control effect; nearly all actives have a fitted effect of over 35% in size)
Chain of Retinoic acid receptor RXR-alpha (Homo sapiens) (P19793 whole entry, looked up): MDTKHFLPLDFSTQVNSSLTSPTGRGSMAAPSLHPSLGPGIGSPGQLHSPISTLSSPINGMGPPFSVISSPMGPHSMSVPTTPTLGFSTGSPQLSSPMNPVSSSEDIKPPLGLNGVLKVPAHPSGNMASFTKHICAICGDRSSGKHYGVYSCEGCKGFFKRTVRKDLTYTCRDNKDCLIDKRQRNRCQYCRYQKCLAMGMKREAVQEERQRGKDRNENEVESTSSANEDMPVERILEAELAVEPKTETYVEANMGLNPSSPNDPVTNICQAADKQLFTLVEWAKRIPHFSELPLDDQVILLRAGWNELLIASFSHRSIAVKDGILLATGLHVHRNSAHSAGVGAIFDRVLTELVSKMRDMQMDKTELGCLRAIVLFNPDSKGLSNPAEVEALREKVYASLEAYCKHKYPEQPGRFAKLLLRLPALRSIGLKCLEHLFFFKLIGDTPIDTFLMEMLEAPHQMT
Outline: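 Cells plated at 2,000/well, rested 5 hr at 37 C, pin-dosed with DMSO compound solutions, incubated 16 hr, then loaded with B/G FRET substrate for 2 hr at RT before dual-emission fluorescence reading.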

[11] = qHTS assay to identify small molecule agonists of the RXR signaling pathway - cell viability counter screen (AID 1159529)
Outline: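 Steps: seed RXR-alpha-UAS-bla HEK 293T cells in assay medium containing 2% charcoal-stripped FBS; incubate 5 hr; add compounds in DMSO; incubate 16 hr at 37 C; after the bla read, add CellTiter-Glo and read luminescence at 30 min.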

[12] = qHTS assay to identify small molecule antagonists of the retinoid acid receptor (RAR) signaling pathway - cell viability counter screen (AID 1159551); further: on the % scale 0 is the no-effect control and ±100 the full control effect; nearly all actives have a fitted effect of over 35% in size
Outline: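 C3RL4 RARE-luciferase cells, 1,000/well, incubated overnight, then dosed with compound plus 1 uM retinol (final). After 6 hr at 37 C, viability read by CellTiter-Glo ATP luminescence following 30 min at room temperature.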

[13] = qHTS assay to identify small molecule agonists of the retinoic acid receptor (RAR) signaling pathway (AID 1159553); conditions: C3RL4 RARE luciferase reporter, agonist, 6 h; activation: at 73.3 µM (top of the series); further: on the % scale 0 is the no-effect control and ±100 the full control effect
Outline: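 C3RL4 RARE-luciferase cells were seeded at 1,000/well and grown overnight at 37 C, then exposed to compounds for 6 hr at 37 C, 5% CO2. Luciferase reagent was added and luminescence was read after 30 min at room temperature.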

[14] = qHTS assay to identify small molecule antagonists of the estrogen related receptor (ERR) signaling pathway from Tox21 library - cell viability counter screen (AID 1224834); further: on the % scale 0 is the no-effect control and ±100 the full control effect; nearly all actives have a fitted effect of over 30% in size
Outline: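 ERR reporter cells, 2,000 per well, rested 6 h, then exposed to compound in DMSO for 17.5 hours at 37 C. Viability read as fluorescence after 30 min with CellTiter-Fluor.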

[15] = qHTS assay to identify small molecule agonists of the constitutive androstane receptor (CAR) signaling pathway - cell viability counter screen (AID 1224836); further: on the % scale 0 is the no-effect control and ±100 the full control effect; nearly all actives have a fitted effect of over 45% in size
Outline: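 Cells were seeded and incubated 4 hrs. Compounds were added across 15 concentrations together with PK11195 at 0.75 uM final. Plates were incubated 23 hrs at 37 C. CellTiter-Fluor was added and fluorescence measured.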

[16] = qHTS assay to identify small molecule antagonists of the constitutive androstane receptor (CAR) signaling pathway - cell viability counter screen (AID 1224837); further: on the % scale 0 is the no-effect control and ±100 the full control effect; nearly all actives have a fitted effect of over 45% in size
Outline: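 HepG2 cells stably carrying hCAR and CYP2B6-2.2kb reporter, stimulated with 50 nM CITCO and compounds at 15 concentrations for 23 h at 37 C. Viability measured by CellTiter-Fluor fluorescence.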

[17] = qHTS assay to identify small molecule antagonists of the vitamin D receptor (VDR) signaling pathway - cell viability counter screen (AID 743225)
Outline: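 HEK293T VDR-bla; cpd + 1a,25-(OH)2D3 3 nM final, 16 h 37C/5% CO2; B/G FRET substrate 2 h RT; then CellTiter-Glo 30 min RT, luminescence.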

[18] = biological target: Luciferin 4-monooxygenase (Photinus pyralis) (UniProt P08659); test: qHTS assay to identify small molecule inhibitors of firefly luciferase (AID 1224835); further: nearly all actives have a fitted effect of over 25% in size; further: potency means the concentration at half of the fitted maximal effect
Chain of Luciferin 4-monooxygenase (Photinus pyralis) (P08659 whole entry, looked up): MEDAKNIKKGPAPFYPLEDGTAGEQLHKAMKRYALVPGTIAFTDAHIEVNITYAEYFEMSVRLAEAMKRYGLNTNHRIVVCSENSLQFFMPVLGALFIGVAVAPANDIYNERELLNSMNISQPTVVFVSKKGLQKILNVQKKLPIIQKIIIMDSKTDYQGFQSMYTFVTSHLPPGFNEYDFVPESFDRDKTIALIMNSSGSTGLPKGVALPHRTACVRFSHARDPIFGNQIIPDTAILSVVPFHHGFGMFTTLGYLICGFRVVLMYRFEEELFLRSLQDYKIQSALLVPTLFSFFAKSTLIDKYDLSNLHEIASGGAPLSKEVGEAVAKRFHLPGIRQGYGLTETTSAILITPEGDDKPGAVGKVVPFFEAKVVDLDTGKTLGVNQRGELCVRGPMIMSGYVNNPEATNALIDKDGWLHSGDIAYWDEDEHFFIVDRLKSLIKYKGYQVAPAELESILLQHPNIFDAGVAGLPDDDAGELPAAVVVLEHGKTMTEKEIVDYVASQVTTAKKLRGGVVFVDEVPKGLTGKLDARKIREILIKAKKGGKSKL
Outline: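 Inhibition of purified Photinus luciferase is measured by luminescence. Substrate levels (D-luciferin, ATP) sit at their KM values. Each compound is tested in a concentration series.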

[19] = biological target: Nuclear receptor subfamily 1 group I member 3 (Homo sapiens) (UniProt Q14994); test: qHTS assay to identify small molecule antagonists of the constitutive androstane receptor (CAR) signaling pathway (AID 1224838); further: on the % scale 0 is the no-effect control and ±100 the full control effect; nearly all actives have a fitted effect of over 40% in size
Chain of Nuclear receptor subfamily 1 group I member 3 (Homo sapiens) (Q14994 whole entry, looked up): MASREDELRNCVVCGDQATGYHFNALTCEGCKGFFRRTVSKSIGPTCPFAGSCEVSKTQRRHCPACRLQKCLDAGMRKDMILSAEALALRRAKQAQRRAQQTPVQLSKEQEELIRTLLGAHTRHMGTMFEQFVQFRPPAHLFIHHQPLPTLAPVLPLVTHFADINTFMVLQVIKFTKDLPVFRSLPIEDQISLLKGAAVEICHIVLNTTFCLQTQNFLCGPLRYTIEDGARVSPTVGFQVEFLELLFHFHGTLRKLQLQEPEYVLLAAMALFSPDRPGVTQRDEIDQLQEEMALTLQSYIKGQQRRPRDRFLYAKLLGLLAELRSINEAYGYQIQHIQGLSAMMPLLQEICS
Outline: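 HepG2 cells stably carrying hCAR and a CYP2B6-2.2kb luciferase reporter, seeded 4 hrs before compound (15 concentrations). Stimulated with 50 nM CITCO for 24 hr at 37 C. ONE-Glo luminescence read after 30 min at room temperature.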

[20] = qHTS assay to identify small molecule antagonists of the retinoic acid receptor (RAR) signaling pathway (AID 1159552)
Outline: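 Retinol at 1 uM final stimulated RARE-luciferase expression in C3RL4 cells exposed to test compounds for 6 hr at 37 C. Reduced luminescence, read 30 min after detection reagent, indicated pathway antagonism.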

CC(C)c1ccccc1O
inactive: outcome [1] | outcome [2] | outcome [3] | outcome [4] | outcome [5] | outcome [6] | outcome [7] | outcome [8] | outcome [9] | Potency [10] | outcome [11] | outcome [12] | Potency [13] | Potency [14] | outcome [15] | Potency [16]

CCOC(=O)CCCCCCCCC(=O)OCC
inactive: outcome [1] | outcome [17] | outcome [2] | outcome [3] | outcome [4] | outcome [5] | outcome [6] | outcome [8] | outcome [9] | outcome [11] | outcome [12] | Potency [13] | Potency [14] | Potency [18] | outcome [15] | Potency [19]

CCC(C)(CCC(C)C)C(=O)[O-].CCC(C)(CCC(C)C)C(=O)[O-].[Zn+2] (centres undefined)
inactive: outcome [1] | outcome [2] | outcome [3] | outcome [4] | outcome [5] | outcome [6] | outcome [7] | outcome [8] | outcome [9] | outcome [11] | outcome [12] | Potency [13] | Potency [14] | Potency [16]
active: Potency [18] 25.2 µM

NC(=O)C1(N2CCCCC2)CCN(CCCC(=O)c2ccc(F)cc2)CC1
inactive: outcome [1] | outcome [17] | outcome [2] | outcome [3] | outcome [4] | outcome [5] | outcome [6] | outcome [7] | outcome [8] | outcome [9] | outcome [11] | Potency [20] | Potency [13] | Potency [14] | outcome [15] | Potency [16]

BrC/C=C/CBr
inactive: outcome [1] | outcome [17] | outcome [2] | outcome [3] | outcome [4] | outcome [5] | activity, negative = cytotoxicity [6] -4.58% [at 19 µM] | viability change, negative = cytotoxic [8] 1.78% [at 15.8 µM] | activation [9] -6.33% [at 15.8 µM] | activation [10] 4.67% [at 15.8 µM] | activity change, negative = cytotoxicity [11] -1.93% [at 15.8 µM] | activity change, negative = cytotoxicity [12] 3.13% [at 19 µM] | activity, negative = inhibition [20] 22.9% [at 19 µM] | Potency [13] | viability change, negative = cytotoxic [14] 0.661% [at 19 µM] | activity change, negative = inhibition [18] 0.329% [at 23.6 µM] | viability change, negative = cytotoxic [15] 0.935% [at 19 µM] | activity change, negative = cytotoxicity [16] -2.33% [at 19 µM]

N#CCCOCCOCCC#N
inactive: outcome [1] | outcome [17] | outcome [2] | outcome [3] | outcome [4] | outcome [5] | outcome [6] | outcome [8] | outcome [9] | Potency [10] | outcome [11] | outcome [12] | Potency [13] | Potency [14] | outcome [15] | Potency [16]

NS(=O)(=O)c1ccc(Cl)c(S(N)(=O)=O)c1
inactive: outcome [1] | outcome [2] | outcome [3] | outcome [4] | outcome [5] | outcome [6] | outcome [7] | outcome [8] | outcome [9] | outcome [11] | outcome [12] | Potency [20] | Potency [13] | Potency [14] | outcome [15] | Potency [16]

CCCCOC(=O)[C@@H](C)Oc1ccc(Oc2ccc(C(F)(F)F)cn2)cc1
inactive: outcome [1] | outcome [17] | outcome [2] | outcome [3] | outcome [4] | outcome [5] | outcome [6] | outcome [8] | outcome [9] | Potency [10] | outcome [11] | Potency [13] | Potency [14] | Potency [18] | outcome [15] | Potency [19]
